# Compounds with a hit are over-represented: about 3.1% of the library has one in this group of screens.
# miR122 inh = miR-122 Renilla sensor signal increase in Huh7, primary screen, miR-122 inhibitor project, cell-based, single point, plate reader; Huh7 miR-122 Renilla luciferase sensor, 48 h; neutral wells = 0, positive control = 100; activation (reporter increase), % at 12.5 µM; 340,000 tested, 0.3% active; AID 602342, 2012;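 active = mean replicate activation score at least 90 and every replicate individually at or above 90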;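 note: higher luciferase means less miR-122 activity so hits act as miR-122 inhibitors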
# INS-1E GSIS act = GLuc luminescence reporter in INS-1E cells, primary screen for activators of glucose-dependent secretion of insulin. activation, % at 16.6 µM. 370,000 tested, 0.61% active. INS-1E GLuc reporter insulin secretion, 2-3 h;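 active = lowest replicate activation of at least 40%, so every replicate reaches that level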;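 note: 0% = median of neutral control wells and 100% = median of IBMX positive control wells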
# Env fusion inh = inhibitors of HIV-1 Env-driven cell-cell fusion, primary screen, HeLa-JRFL effector, CEM21 target cells, luciferase; inhibition, % at 12.3 µM; 360,000 tested, 1.1% active;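 active = mean replicate inhibition score of at least 50 and every replicate individually at or above 50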;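 note: 0% = plate neutral controls and 100% = maraviroc near 300 nM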
# C2C12 statin = suppressors of statin myotoxicity in C2C12 myotubes, primary screen, cell-based, single point, plate reader; 330,000 tested, 0.78% active; AID 602340, 2012; rescue of ATP level, % at 7.49 µM; C2C12 myotubes + simvastatin, ATP luminescence, 48 h; scaled: DMSO 0, geranylgeraniol control 100;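 active = mean ATP rescue above about 67%, or every replicate alone reaching that limit, limit read from the data, passing the limit was not always enough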;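 note: myotubes were challenged with 10 µM simvastatin during compound exposure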
# EWS-Fli block = EWS/Fli-driven NR0B1 reporter inhibitors, primary screen, A673 cells, NR0B1 luciferase, luminescence, MLPCN library | viability-normalised | inhibition, % at 12.6 µM | 350,000 tested, 0.67% active;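 active = mean inhibition of at least 50% after viability correction, with every replicate also passing that limit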;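 note: firefly luciferase signal divided by Alamar Blue viability fluorescence both relative to DMSO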
# PAX8 inh HTS = inhibitors of PAX8-driven TPO luciferase reporter, primary screen, RMG-I cells, single concentration; SteadyGlo, 24 h; inhibition, % at 12.6 µM; AID 652154, 2013; 360,000 tested, 1.2% active;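 active = mean replicate inhibition at least 60% with every replicate also reaching 60%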;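 note: luciferase light reporting Pax8 driven TPO promoter activity; plate controls were median of neutral control wells for no effect and mitoxantrone controls for full effect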
# The depositor's hits bear a star; ? = inconclusive; . = no result given; ! = not active in a repeat; [ ] = remark or other dose.
SMILES,miR122 inh,INS-1E GSIS act,Env fusion inh,C2C12 statin,EWS-Fli block,PAX8 inh HTS
Cc1ccccc1Cn1cnc2ccccc2c1=O,.,.,-26,.,-6,160*
O=C(NCC(c1cccnc1)N1CCN(c2ccc(F)cc2)CC1)c1ccccc1 (configuration not stated),-1,.,.,11,.,.
Cc1ccc(S(=O)(=O)Nc2cccc3c2O[C@@H](CN(C)Cc2ccc(C(F)(F)F)cc2)[C@H](C)CN([C@@H](C)CO)C3=O)cc1,54[16.7 µM],-14,.,78*,1,.
COc1cccc(C(c2c(N)n(C)c(=O)n(C)c2=O)C(C)[N+](=O)[O-])c1 (configuration not stated),.,18,2,.,-3,-9
CNc1ccc(/C=C2\COc3ccccc3C2=O)cc1[N+](=O)[O-],-10,.,.,3,.,.
O=C(O)c1ccccc1NC(=O)C1CCCO1 (configuration not stated),-3,.,-23,18,.,.
Cc1ccc(NS(=O)(=O)c2cc(Br)cnc2N)cc1C,144*,18,1,0,-21,6
COc1ccc(S(=O)(=O)Nc2ccc3cn[nH]c3c2)cc1C,.,2,21,.,16,13
COc1ccccc1Cn1c(CCCO)nc2ccccc21,-1,.,.,7,.,.
Cc1noc(C)c1S(=O)(=O)N(C)C[C@H]1Oc2ccc(NS(=O)(=O)c3cn(C)cn3)cc2CC(=O)N([C@@H](C)CO)C[C@H]1C,-2[16.7 µM],-7,-17[16.7 µM],7,-22,.
O=C(C1CCC1)N1CC(=O)N2[C@H](CO)[C@H](c3ccc(C#Cc4cccc(F)c4)cc3)[C@H]2C1,.,12,.,.,2,-8
COc1ccc(S(=O)(=O)Nc2ccc3c(c2)CC(=O)N([C@@H](C)CO)C[C@@H](C)[C@@H](CN(C)C(=O)Nc2cccc4ccccc24)O3)cc1,4[16.7 µM],-13,5[16.7 µM],29,8,-18
CCOC(=O)C1CCCN(C(=O)c2cc3c(C)nc4ccccc4c3o2)C1 (configuration not stated),-2,15,56*,12,.,.
Nc1c(C(=O)NCc2ccco2)nnn1CC(=O)Nc1ccccc1,-2,.,-8,97*,.,19
C=CCC[C@H](Cc1ccc(F)cc1)C(=O)OC[C@H](Cc1c[nH]c2ccccc12)NC(=O)[C@H](CC=C)CC(=O)N(CCO)Cc1ccccc1,-11,-23,46,17,23,97*
COc1cccc(/C=N/Nc2nc(Nc3ccc([N+](=O)[O-])cc3)nc(N3CCCC3)n2)c1O,-3,6,22,.,12,95*
COCC(=O)N1C[C@@H]2[C@H](c3ccccc31)[C@@H](CO)N2Cc1ccccc1F,12[16.7 µM],-3,.,-8,10,-5
Cc1ccc2nc(-c3ccc(NC(=O)COC(=O)c4ccc(Br)o4)cc3)sc2c1,6,1,-66,.,.,-51
O=C(C[C@H]1C[C@H]2c3cc(NS(=O)(=O)c4ccc(F)cc4)ccc3O[C@H]2[C@H](CO)O1)NCc1ccccn1,.,0,.,.,.,.
C[C@@H]1CN([C@H](C)CO)C(=O)Cc2cc(NC(=O)Nc3cccc4ccccc34)ccc2O[C@H]1CN(C)S(=O)(=O)c1ccc(Cl)cc1,-2[16.7 µM],4,-12[16.7 µM],11,18,11
COc1ccc(CN(C)C[C@@H]2OCCCC[C@H](C)Oc3ccc(NC(=O)Nc4ccc(OC)cc4)cc3C(=O)N([C@H](C)CO)C[C@@H]2C)cc1,8[16.7 µM],-19,20[16.7 µM],.,3,5
COC(=O)[C@@H]1[C@@H](CO)[C@@H]2Cn3c(cccc3=O)[C@@H]2N1C(=O)C1CCCC1,.,5,.,.,0,.
COc1ccc(-c2ccc(C3[C@@H]4CN(C(=O)Nc5cccc(F)c5)C[C@H]3N4)cc2)cc1 (some centres not stated),.,-1,.,.,9,100*!
CCC(=O)Nc1ccc2c(c1)C(=O)N(C)C[C@H](OC)[C@H](C)CN(Cc1cncnc1)[C@@H](C)CO2,7[16.7 µM],-3,.,3,8,.
CCC(=O)Nc1ccc2c(c1)C(=O)N(C)[C@@H]1CC[C@H](CC(=O)NCc3ccccc3Cl)O[C@@H]1CO2,-1[16.7 µM],-6,-4[16.7 µM],0,1,2
SMILES,miR122 inh,INS-1E GSIS act,Env fusion inh,C2C12 statin,EWS-Fli block,PAX8 inh HTS
COc1ccc(CN2[C@H](CO)[C@H]3c4ccccc4NC[C@H]32)cc1,0[16.7 µM],8,.,157*,48,96*
COc1ccc(/C=C/C2=NNC(=O)CC2)cc1,.,0,60*,.,-54,-63
O=C(c1cc(COc2cccc(C(F)(F)F)c2)on1)N1CCC(c2ccncc2)CC1,.,-49,72*,-18,6,-24
COc1ccc(/C=N\NC(=O)c2ccccc2Cl)cc1COc1c(F)c(F)c(F)c(F)c1F,-1,3,.,-12,5,.
Cc1nc2sc(-c3ccccc3)cc2c(=O)n1N,2,7,-12,-67,69*,41
C[C@H]1CCCCO[C@@H](CN(C)C(=O)c2ccccc2)[C@@H](C)CN([C@@H](C)CO)C(=O)c2cc(NC(=O)Nc3ccc(C(F)(F)F)cc3)ccc2O1,-3[16.7 µM],-4,68*[16.7 µM],.,-15,89*
Cc1ccc2nc(N(CCCN(C)C)C(=O)c3ccc4c(c3)CCCC4)sc2c1,-12,4,-1,.,.,-11
COc1ccc(/C=C/C=O)cc1,.,.,-22[16.7 µM],.,-8,-17
CC(=O)c1cccc(S(=O)(=O)Nc2ccc3nc(C)sc3c2)c1,13,-38,50,-2,9,-6
Cc1c2ccncc2cc2c1[nH]c1ccccc12,2,0,27,8,4,-28
CN(C)C(=O)c1ccc(-c2ccc(C3[C@@H]4CN(Cc5nccs5)C[C@H]3N4)cc2)cc1 (some centres not stated),.,-9,.,.,53*!,-8
Cc1ccc(S(=O)(=O)N(C)C[C@@H]2Oc3ccc(NC(=O)CCCCCC(=O)Nc4ccccc4N)cc3CC(=O)N([C@H](C)CO)C[C@@H]2C)cc1,-1[16.7 µM],11,72*[16.7 µM],12,45,4
O=C(Cc1cccs1)Nc1nnc(Cc2ccccc2)s1,-3,-4,.,121*,.,.
CCCC#Cc1cnc2c(c1)C(=O)N([C@@H](C)CO)C[C@@H](C)[C@H](CN(C)C(=O)Nc1ccccc1OC)O2,9[16.7 µM],-6,0[16.7 µM],19,9,.
COc1ccc(NC(=O)Nc2ccc3c(c2)C(=O)N([C@H](C)CO)C[C@@H](C)[C@@H](CN(C)Cc2ccccc2)OCCCC[C@H](C)O3)cc1,-5[16.7 µM],-24,0[16.7 µM],.,?,-4
Cc1noc(C)c1NC(=O)N(C)C[C@@H]1Oc2ccc(NS(=O)(=O)c3ccc(Cl)cc3)cc2CC(=O)N([C@@H](C)CO)C[C@H]1C,-2[16.7 µM],3,-10[16.7 µM],-19,-9,-16
Cc1cc(=O)[nH]c(SCC2(O)C3CC4CC(C3)CC2C4)n1 (configuration not stated),62,-8,.,113*,.,.

# Source: PubChem BioAssay
